Among the data in the supplement of paper PMC6555819 are PBM binding z-score values, retold here.

Common to all, as to test: PBM binding z-score (relative to random genomic background probes); higher = stronger binding; sequences stand for … in GC…GCGATTGACAGCGTAGAATGAAGG
Assay [1] relates to FXR:RXRa (NR concentration 270 nM, RXRa partner concentration 90 nM). Put shortly: (§1)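 On custom Agilent 4×180K arrays, double-stranded probes with 34-nt variable regions carried direct-repeat seeds, single-nucleotide variants, half-site ablations or random human genomic background. Ligand-free nuclear receptor dimers were applied for 1 h, and binding was read with antibodies against each partner (one per run). Binding z-scores come from regression-normalized fluorescence, with the random background probes as reference.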

The test system of assay [2] is LXRa:RXRa (NR concentration 270 nM, RXRa partner concentration 90 nM). Put shortly:
as §1

Assay [3] deals with LXRa homodimer (NR concentration 270 nM). In outline:
as §1

The subject of assay [4] is LXRb:RXRa (NR concentration 270 nM, RXRa partner concentration 90 nM). Put shortly: as §1
Assay [5] has as its system LXRb homodimer (NR concentration 270 nM). In outline:
as §1

Assay [6] relates to PPARa:RXRa (NR concentration 270 nM, RXRa partner concentration 90 nM). Put shortly:
as §1

Assay [7] concerns PPARg:RXRa (NR concentration 180 nM, RXRa partner concentration 90 nM). Put shortly: as §1
For assay [8], the system named is PPARg:RXRa 270nM:90nM, anti-RXR (NR concentration 270 nM, RXRa partner concentration 90 nM). Put shortly:
as §1

Assay [9] relates to PPARg:RXRa 30nM:10nM, anti-RXR (NR concentration 30 nM, RXRa partner concentration 10 nM). In outline: as §1
For assay [10], the system named is PPARg:RXRa 90nM:30nM, anti-RXR (NR concentration 90 nM, RXRa partner concentration 30 nM). In outline:
as §1

The subject of assay [11] is PPARg:RXRa DBDmut IVT, anti-RXR (DBD mutation: RXRa K156A/R161A, NR concentration 270 nM, RXRa partner concentration 90 nM). Put shortly: as §1
Assay [12] has as its system PPARg:RXRa IVT, anti-PPARg (NR concentration 270 nM, RXRa partner concentration 90 nM). In outline: as §1
For assay [13], the system named is PPARg DBDmut:RXRa IVT, anti-PPARg (DBD mutation: PPARg1 K132A/R137A, NR concentration 270 nM, RXRa partner concentration 90 nM). In outline: as §1
Assay [14] concerns PPARg DBDmut IVT, anti-PPARg (DBD mutation: PPARg1 K132A/R137A, NR concentration 270 nM). In outline:
as §1

Assay [15] deals with PPARg homodimer (NR concentration 180 nM). Put shortly:
as §1

Assay [16] concerns PXR:RXRa (NR concentration 270 nM, RXRa partner concentration 90 nM). Put shortly: as §1
The test system of assay [17] is PXR homodimer (NR concentration 270 nM). Put shortly:
as §1

Assay [18] relates to RARa:RXR (NR concentration 270 nM, RXRa partner concentration 90 nM). Put shortly: as §1
Assay [19] deals with RARa homodimer (NR concentration 270 nM). In outline:
as §1

Assay [20] relates to RARb:RXRa (NR concentration 270 nM, RXRa partner concentration 90 nM). In outline:
as §1

Take TTACCAAGGTGAAGGTCGTTGTTCCCTCTGTAGA: the PBM binding z-score in [1] is 1.41; in assay [2], 1.32; in [3] it was 0.195; in [4], 1.41; in [5], -0.491; in assay [6], 2.58. Further, the PBM binding z-score was 2.54 in assay [7]; 4.08 in assay [8]; 2.07 in [9]; 3.78 in [10]; 2.23 in assay [11]; 3.49 in [12]. Further, the PBM binding z-score is -0.665 in [13]; -0.042 in assay [14]; 0.635 in [15]; 1.47 in [16]; 0.134 in assay [17]; 1.76 in [18]. The PBM binding z-score is -0.318 in [19] and 2.4 in assay [20].
Take TCTCGGCGGACACGAAAGGTCAGAGCTCGACATC: the PBM binding z-score is 1.93 in assay [1]; 3.18 in assay [2]; 2.3 in [3]; 2.79 in assay [4]; -0.427 in assay [5]; 2.94 in assay [6]. Further, the PBM binding z-score in assay [7] was found to be 0.571; in assay [8], 1.69; in assay [9] it was 1.42; in assay [10] it was 1.53; in assay [11] it was 1.12; in [12] it was 0.541. For the same sequence, the PBM binding z-score in assay [13] was -0.347; in [14], -0.845; in assay [15], 1.83; in [16] it was 3.15; in assay [17] it was -0.247; in assay [18], 3.71. Besides, the PBM binding z-score was determined as 0.345 in assay [19] and 3.56 in [20].
Regarding TGAATGAGGTTCAAGATCAGGGAACGTGGCGTCG, the PBM binding z-score in assay [1] is 0.995; in assay [2], 0.96; in assay [3], -0.757; in [4] it was 0.185; in assay [5], -0.0166; in assay [6], 1.76. Besides, the PBM binding z-score in assay [7] is 0.831; in assay [8] it was 1.62; in assay [9] it was 0.424; in assay [10], 1.14; in assay [11] it was -0.641; in [12], 0.696. The PBM binding z-score in [13] was 0.378; in assay [14] it was 0.169; in assay [15], -0.0825; in assay [16] it was 0.583; in [17] it was -0.309; in assay [18], 0.775. Besides, the PBM binding z-score in [19] was 0.0432; in [20], 1.17.
With CCTAGCAGGCCAATCTGGGTCACACAAGGCTTGA, the PBM binding z-score is 1.88 in [1]; 1.82 in assay [2]; -0.247 in assay [3]; 1.21 in [4]; -0.968 in assay [5]; 3.68 in assay [6]. In addition, the PBM binding z-score in [7] was determined as 3.08; in [8], 2.68; in [9] it was 0.555; in assay [10], 2.1; in assay [11] it was 4.53; in assay [12] it was 5.23. Also, the PBM binding z-score was 0.519 in [13]; -0.276 in [14]; 0.856 in [15]; 1.56 in assay [16]; -0.6 in assay [17]; 1.86 in [18]. Besides, the results for the PBM binding z-score in assay [19] and in assay [20] were 0.119 and 1.76, respectively.
For the sequence TCTAGTTGGTCACGCAGGTCACACACGACGGGTA, the PBM binding z-score in [1] is 1.94; in [2], 1.98; in assay [3], 1.08; in assay [4], 2.09; in assay [5], 0.279; in assay [6], 2.87. Besides, the PBM binding z-score in [7] was 2.09; in [8] it was 2.99; in assay [9] it was 3.37; in [10] it was 2.92; in [11], 2.32; in assay [12] it was 3.48. Moreover, the PBM binding z-score stood at 0.238 in assay [13]; 1.23 in [14]; 1.91 in assay [15]; 2.72 in assay [16]; 0.544 in assay [17]; 3.15 in assay [18]. Also, the PBM binding z-score in [19] was found to be 1.14; in [20], 3.05.
As to CGAACTAGGTCATCCAGGACAGCGAATACATTGA, the PBM binding z-score in [1] was 4.51; in [2], 2.55; in [3], 0.58; in assay [4] it was 2.07; in assay [5], -0.199; in [6] it was 4.82. Further, the PBM binding z-score in [7] was 7.57; in [8], 6.41; in assay [9] it was 4.29; in assay [10] it was 5.78; in [11], 8.26; in assay [12], 8.15. Moreover, the PBM binding z-score came to 1.97 in assay [13]; 1.48 in assay [14]; 1.78 in assay [15]; 1.78 in [16]; 1.09 in assay [17]; 2.33 in [18]. Also, the results for the PBM binding z-score in [19] and in [20] were -0.0811 and 3.81, respectively.
In the case of ACACGGAGGACAAAGGTCAGAGCTACGCCAGTGA, the PBM binding z-score in [1] amounted to 4.18; in assay [2] it was 4.33; in assay [3], 1.74; in assay [4], 3.36; in assay [5] it was 0.366; in assay [6], 5.18. Also, the PBM binding z-score in [7] turned out to be 7.55; in [8], 7.26; in assay [9], 5.39; in [10] it was 7.07; in assay [11], 0.363; in assay [12], 3.8. Also, the PBM binding z-score in assay [13] is 0.472; in [14] it was -0.253; in [15], 3.82; in [16], 3.92; in assay [17], 0.625; in assay [18], 4.81. Besides, the PBM binding z-score in [19] stood at 1.1; in [20], 4.58.
